An excerpt weighted towards active compounds, which were near 6.9% of everything screened.
Vif-A3G inh: blocks the Vif interaction with human APOBEC3G; Q9HC16; HeLa A3G-eYFP + Vif (tagged APOBEC3G with the HIV-1 protein that degrades it), YFP fluorescence, overnight; Potency, µM (titrated, usually from 46.1 µM), without a hit: at the top dose activity, negative = active, actives largely listed as inhibitors; 410,000 tested, 0.076% active; note: potency is the fitted concentration of half-maximal effect; % is set by controls: 0 for no effect and ±100 for the full control effect; nearly all actives have a fitted effect of over 60% in size
Target sequence (Q9HC16 whole entry, looked up): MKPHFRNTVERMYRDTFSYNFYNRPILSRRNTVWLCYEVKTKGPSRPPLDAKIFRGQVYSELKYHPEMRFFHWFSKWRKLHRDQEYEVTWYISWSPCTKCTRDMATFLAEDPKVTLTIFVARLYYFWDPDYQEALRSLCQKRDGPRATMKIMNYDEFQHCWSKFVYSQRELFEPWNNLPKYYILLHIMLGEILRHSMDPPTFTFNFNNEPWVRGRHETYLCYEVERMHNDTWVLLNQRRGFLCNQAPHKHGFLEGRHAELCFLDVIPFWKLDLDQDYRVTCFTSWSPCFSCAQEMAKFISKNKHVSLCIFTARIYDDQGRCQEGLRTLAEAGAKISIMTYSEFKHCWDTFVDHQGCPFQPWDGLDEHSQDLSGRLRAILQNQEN
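HeLa cells stably expressing Vif and C-terminally eYFP-tagged A3G, seeded overnight at 37 deg C, then exposed to compound by pintool overnight at 37 deg C. Rise in yellow fluorescence (Ex 488/Em 500-530, Acumen) marks blocked Vif-driven A3G degradation.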
MCF10A rereplic: induces DNA re-replication in MCF 10a normal breast cells | MCF 10A DNA re-replication, Hoechst nuclear intensity, 48 h | Potency, µM (doses to about 46.1 µM), for inactives: top-dose activity, positive = re-replication, hits mostly activators | 350,000 tested, 2.9% active | AID 624296; note: potency is the fitted concentration of half-maximal effect; % of control where 0% means no effect; nearly all actives have a fitted effect of over 50% in size
IL1B secr inh: inhibitors of inflammasome signaling (IL-1 beta secretion). THP-1 LPS/ATP IL-1B secretion, AlphaLISA, 16 h; stronger effect = lower value. activity change, % at 57.5 µM. 360,000 tested, 4.7% active; in the data active = activity change below about -50%; inconclusive = mostly about -30% to -49%; note: % is set by controls: 0 for no effect and ±100 for the full control effect
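Secreted IL-1B measured by AlphaLISA bead assay after 16 h compound exposure of THP-1 cells; compounds (final up to 57.5 uM) added 1 h before LPS (250 ng/mL) and ATP (1.25 mM) stimulation; lower signal means less secretion.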
Giardia killer: kills Giardia lamblia; Giardia lamblia trophozoite viability; activity change, % at 7.66 µM, hits read low; 340,000 tested, 0.15% active; AID 540267; in the data active = activity change below about -80%; inconclusive = between about -30% and that limit;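 note: parasites exposed to compound for two days anaerobically before the ATP read; % is set by controls: 0 for no effect and ±100 for the full control effect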
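Each well holds 100 Giardia trophozoites and compound. After two days (48 hrs) at 37 deg C in anaerobic conditions, ATP is quantified by luminescence.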
SW480 rereplic: inducers of DNA re-replication in SW480 colon cancer cells. SW480 DNA re-replication, Hoechst DNA content imaging, 48 h. Potency, µM (titrated, usually from 46.1 µM), for the others: at the top dose re-replication activation, actives largely listed as activators. 340,000 tested, 1.8% active; note: potency is the fitted concentration of half-maximal effect; % of control where 0% means no effect; nearly all actives have a fitted effect of over 55% in size
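Hoechst fluorescence of nuclei (405 nm excitation, 500-530 nm emission) measured by plate-scanning imager after 48 hr compound exposure at 37 C; re-replication scored as increased number of nuclei with elevated intensity.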
Vif-APOBEC3F blk: blocks the Vif interaction with APOBEC3F | 390,000 tested, 0.2% active | AID 602313 | HeLa A3F-eYFP + Vif (tagged APOBEC3F with the HIV-1 protein that degrades it), YFP fluorescence increase | Potency, µM (top dose mostly 46.1 µM), for the others: at the highest dose activity, negative = active; note: potency is the fitted concentration of half-maximal effect; % of control where 0% means no effect; nearly all actives have a fitted effect of over 65% in size
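HeLa cells stably expressing Vif plus C-terminally eYFP-tagged A3F were seeded, incubated overnight at 37 deg C, dosed with compound, incubated overnight again at 37 deg C. Yellow fluorescence (Ex 488/Em 500-530) reported blocked Vif-mediated A3F-eYFP degradation.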
The depositor's hits bear a star; ? = inconclusive; / = no result shown; [ ] = dose if it differs, or a comment. Unless noted, calls come from the whole dose curve; as a rule, active = well fitted curve in the direction sought with a large enough effect; inconclusive = small, poorly fitted or top-dose-only effect, or another doubt; inactive = no such curve, though single readings can be large; an effect the other way counts as inactive or inconclusive.

SMILES	Vif-A3G inh	MCF10A rereplic	IL1B secr inh	Giardia killer	SW480 rereplic	Vif-APOBEC3F blk
COc1ccc(C(=O)Oc2c(Sc3ccc(C)cc3)c(C)nn2C(C)(C)C)c(OC)c1	-15%	/	/	/	/	3%
CCc1ccccc1NC(=O)C1COc2ccccc2C1 (configuration not stated)	1%	/	/	/	/	-4%
Cc1cn(C2CC3OCC(NC(=O)C4CCCN4C(=O)OC(C)(C)C)C3O2)c(=O)[nH]c1=O (configuration not stated)	0%	/	/	-12	/	/
Cc1c(C(=O)N(C)C)sc2c1c(=O)n(-c1ccccc1C(F)(F)F)c(=O)n2Cc1ccccc1C#N	0%	/	/	/	/	2%
CC(=C/c1ccccc1)/C=N/NC(=O)c1nnn(-c2nonc2N)c1CN1CCC(C)CC1	-1%	6%	-11	8	?	-14%
O=C(O)c1cccc(NC(=S)NC(NC(=O)c2ccco2)C(Cl)(Cl)Cl)c1 (configuration not stated)	-1%	0%	-2	-22	-3%	6%
CSc1ccccc1NC(=O)Nc1cccc(Cl)c1C	0%	-2%	?	-21	-2%	-2%
Cc1ccc(C2=NN(C(=O)c3ccco3)C(O)(C(F)(F)F)C2)cc1 (configuration not stated)	1%	12%	-66*	24	-8%	0%
Cc1cc(C)c2sc(N(CCCN(C)C)C(=O)c3ccc(S(=O)(=O)N(C)C4CCCCC4)cc3)nc2c1	8%	?	-95*	0	4%	13%
CCC(C(=O)Nc1cc(-c2nc3cccnc3s2)ccc1C)c1ccccc1 (configuration not stated)	-2%	/	/	/	/	-2%
CCOc1ccc(NC(=O)c2csc3c2CCCC3)cc1	0%	?	?	24	-9%	-9%
COc1ccccc1CNC(=O)CCCCn1c(=O)c2ccccc2n(Cc2ccccc2C)c1=O	-11%	/	/	/	/	-21%
CCOCCCNC(=O)c1[nH]c2cc(C)ccc2c1Sc1ccc(Cl)cc1	-3%	/	/	/	/	-4%
COc1ccc(-c2csc(C(O)c3ccc(F)c(F)c3)n2)cc1 (configuration not stated)	-11%	/	6	/	/	/
CN(C(=O)c1cccc(NC(=O)Cc2cccc(NC(=O)C3CCN(C(=O)C4CCCCC4)CC3)c2)c1)C1CCC1	2%	1.2µM*	-2	12	4%	4%
CCCc1cc(-c2n[nH]c(C)c2-c2ccc(C(=O)OCC)o2)c(O)cc1O	-2%	0%	6	4	1%	4%
Cc1ccccc1OC(C)C(=O)Nc1ccc(S(=O)(=O)N2CCCC2)cc1 (configuration not stated)	-1%	?	-10	2	-3%	5%
COc1ccc(C2CN=NC23CCCc2ccccc2C3=O)cc1 (configuration not stated)	-23%	18µM*	7	-5	18µM*	-1%
O=C(CP(=O)(c1ccccc1)c1ccccc1)N/N=C/c1cc(Br)cc(Br)c1O	0%	5.8µM*	65	10	?	-21%
CCN1CCN(CCCNC(=O)Cn2nc(C)n3c(cc4c(OC)cccc43)c2=O)CC1	2%	/	/	/	/	-5%
Cc1ccc(Oc2ccc(S(=O)(=O)N3CCOCC3)cc2C(N)=O)c(-n2nc3ccccc3n2)c1	?	4.6µM*	46	-27	5.2µM*	-18%
COc1ccc(Cc2nn3c(-c4ccccc4Br)nnc3s2)cc1	0%	-5%	-85*	-5	1%	-2%
O=C(c1cccs1)N1CCN(c2nc3c(F)cc(F)cc3s2)CC1	0%	2%	?	10	-10%	2%
O=C(c1cc(-c2ccc(Cl)cc2Cl)on1)N1CCCC1	-4%	2%	-64*	-16	22%	0%
COc1ccc(C(=O)Nc2ccc(Cn3ccnc3)cc2)cc1OC	-6%	?	-14	-4	3%	-24%
SMILES	Vif-A3G inh	MCF10A rereplic	IL1B secr inh	Giardia killer	SW480 rereplic	Vif-APOBEC3F blk
COc1ccc(C(=O)c2sc3nc4c(c(C(F)(F)F)c3c2N)CN(C(C)=O)CC4)cc1OC	?	/	/	/	/	22µM*
COc1cc(/C=C2\SC(=S)N(CCC(=O)N3CCCCC3)C2=O)cc(OC)c1OC	-5%	21µM*	-101*	1	?	-1%
O=C(NC(c1ccc(F)cc1)c1ccc2ccccc2n1)C1CCN(CCOc2ccc(Cl)cc2)CC1 (configuration not stated)	-14%	/	-27	/	/	/
COc1ccc(CCNC(=O)CSc2cn(CCNC(=O)c3cccc(C(F)(F)F)c3)c3ccccc23)cc1OC	0%	/	/	/	/	-2%
O=C(NCc1ccco1)c1cc2ccc(O)cc2oc1=O	-2%	5.8µM*	9	-3	?	-13%
Cc1ccc(-c2nnc(Nc3ccccc3)c3ccccc23)cc1S(=O)(=O)NCC1CCCO1 (configuration not stated)	-9%	?	-62*	-8	5%	1%
Oc1ccc(C[C@H]2CNCCN2CCc2cc(C(F)(F)F)cc(C(F)(F)F)c2)cc1	-10%	-7%	?	?	5%	-5%
C(=Nc1ccc2ccccc2n1)c1ccccn1	1%	/	/	/	/	/
O=c1cc(CN2CCN(C/C=C/c3ccccc3)CC2)c2cc(O)ccc2o1	-8%	?	-54*	1	?	-4%
C=CCC[C@@H](Cc1ccc(F)cc1)C(=O)OCCNC(=O)[C@@H](CC=C)CC(=O)N(CCO)Cc1ccccc1	0%	?	-61*	-9	-8%	5%
CC(Cc1cccs1)NC(=S)Nc1ccc(Cl)c(Cl)c1 (configuration not stated)	-1%	?	-95*	18	17%	?
COc1ccc(-c2c(C3C4C=CCCC4(C)C(=O)N3Cc3ccccc3)ccc3ccccc23)cc1 (configuration not stated)	4%	/	/	0	/	/
O=[N+]([O-])c1ccc(O/N=[N+](\[O-])N2CCN(c3ncccn3)CC2)c([N+](=O)[O-])c1	-20%	/	/	/	/	/
Cc1ccc(C)c(S(=O)(=O)N2CCN(C(=O)C3CCN(c4ncnc5sc(C)c(C)c45)CC3)CC2)c1	-14%	21µM*	?	1	21µM*	-31%
Cc1cccc(-c2nnc(NC(=O)c3ccc(Cl)cc3)o2)c1	0%	15µM*	66	?	?	-9%
CCCN1C(=O)/C(=C/c2ccc(C)o2)SC1=Nc1ccc(OC)cc1	-7%	16µM*	-12	10	1%[9.22 µM]	/
NC(=O)COc1ccc(-n2cnnn2)cc1	0%	8%	-3	-22	-3%	1%
Cc1ccc(S(=O)(=O)N(Cc2ccccc2)c2ccccc2C(=O)Nc2ccccc2C(=O)NCc2ccco2)cc1	1%	3%	-9	-20	16%	1%
COc1cccc(/C=N/NC(=O)c2ccc(N3CCCC3=O)cc2)c1	?	13µM*	-29	9	1.8µM*	-14%
O=C(NCCc1nc2ccccc2n1CCOc1ccc(Cl)cc1)C1CCCCC1	-7%	/	/	-7	/	/
COc1ccccc1CNC(=O)CCn1cnc2ccccc2c1=O	-1%	/	/	/	/	-13%
